Reference: PubChem BioAssay AID1117319 (Southern Research Institute, 2015)
In all, about 260,000 compounds went through this assay and about 1,500 (0.58%) were called active. Roughly 5% stayed inconclusive and do not appear here.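 The calls were made as follows: active = inhibition above a set limit at one or more doses, reproduced on every date tested; inconclusive = results disagree between test dates, or hit never tested in dose response; inactive = the rest.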 These entries were drawn from the full list. Potency and affinity values are given separately.

molecular target: Virion infectivity factor (Human immunodeficiency virus type 1 group M subtype B (isolate BH10)) + Virion infectivity factor (Human immunodeficiency virus type 1 group M subtype B (isolate BRU/LAI)) + Virion infectivity factor (Human immunodeficiency virus type 1 group M subtype B (isolate PCV12)) + Virion infectivity factor (Human immunodeficiency virus type 1 group M subtype B (isolate HXB2)) + DNA dC->dU-editing enzyme APOBEC-3G (Homo sapiens) (UniProt P69720+P69721+P69722+P69723+Q9HC16); assay: inhibitors of Vif binding to APOBEC3G peptide, primary screen, biochemical, TR-FRET, GST-Vif 1-94, biotin-A3G peptide, dose response retest (AID 1117319); details: stronger effect = higher value;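 also: Vif residues 1-94 fused to GST binding biotinylated APOBEC3G peptide 110-148; 0% = full assay without inhibitor and 100% = GST in place of GST-Vif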

inhibition, inactive:
COc1cccc(-c2cc3c(=O)n(-c4ccccc4)c(=S)[nH]c3s2)c1 -16.9%
Cc1c(C)n2c3c(cccc13)CC2 3.05%
CC(=O)c1ccc(NC(=O)c2cccc(NC(=O)c3ccccc3)c2)cc1 -13.5%
O=C(Nc1ccc(N2CCOCC2)cc1)c1ccc2nc(-c3ccco3)c(-c3ccco3)nc2c1 10.5%
O=C(Nc1cccc(-c2nnc(-c3ccco3)o2)c1)c1ccccc1 -5.38%
O=C(c1ccccc1)c1ccc2nc(-c3ccco3)c(-c3ccco3)nc2c1 3.26%
O=C(Nc1cccc(C(F)(F)F)c1)c1ccco1 -3.65%
O=C(Nc1ccccc1)c1cccc(C(F)(F)F)c1 0.71%
COc1ccc2cc(C3=CC(=O)CC(C)(C)C3=O)ccc2c1 4.18%
Cc1cc(C)nc(-n2ncc3c2CCCC3=O)n1 -7.41%
COc1ccc([C@@H]2C[C@H]3[C@@H](CN2S(=O)(=O)c2ccccc2)C(=O)C[C@@H](c2ccccc2F)N3S(=O)(=O)c2ccc(C)cc2)cc1 -4.64%
CC1CCOC2(O1)C(=O)N(CN1CCN(c3cccc(Cl)c3)CC1)c1ccccc12 (stereo not given) 16.9%
Cc1ccc(Nc2nc(=O)[nH]nc2C)cc1 23.2%
COCCNC(C(=O)Nc1ccc([N+](=O)[O-])cc1Br)c1ccccc1 (stereo not given) -2.09%
Cc1noc(NS(=O)(=O)c2ccc(NC(=O)CCCOc3ccc(Cl)cc3Cl)cc2)c1C 2.83%
C=CCSc1nnc(NC(=O)CSc2ccccn2)s1 -2.29%
Cc1nnc(NC(=O)CSc2nnc(NC(=O)C(C)(C)C)s2)s1 22.2%
C#CCOCCOCCOCCNc1nc(N2CCN(C(=O)[C@H](Cc3ccc(O)cc3)n3cc([C@@H](N)C(C)CC)nn3)CC2)nc(N2CCN(C(=O)[C@H](CCCCN)n3cc([C@@H](N)CO)nn3)CC2)n1 (stereo not given in full) -12.6%
O=C(COc1c(F)c(F)cc(F)c1F)NNC(=O)CC1CCS(=O)(=O)C1 (stereo not given) -4.18%
CC1CN(S(=O)(=O)c2cccc(C(=O)OCC(=O)NCc3ccccc3)c2)CC(C)O1 (stereo not given) -6.28%
COc1ccc(N2C(=O)c3ccccc3NC2c2ccccc2O)cc1 (stereo not given) -3.39%
Cc1ccc(N2C(=O)c3ccccc3C2C(=O)c2cc(C)ccc2O)cc1 (stereo not given) 30.2%
CC(=O)SC1CC(=O)N(c2ccc(C(C)(C)C)cc2)C1=O (stereo not given) -11.1%
O=C(NCCc1ccccc1)c1coc(=O)c(Br)c1 -22.2%
COc1ccc(CCNC(=O)c2cc(-c3ccco3)on2)cc1OC -1.47%
O=C(NCc1ccccn1)c1ccc(NC(=O)c2ccco2)cc1 1.9%
O=C(NCCc1ccccc1)c1cc(-c2ccco2)on1 25.6%
O=C(NCc1ccccn1)c1ccc(=O)oc1 11.6%
CCc1nc2ccc(C(=O)NCCc3ccc(OC)c(OC)c3)cc2nc1CC 0.19%
O=C(NCCc1ccccc1)c1ccc2nccnc2c1 28.7%
COc1ccc(C(=O)NCc2ccccn2)cc1 19.1%
CCN(Cc1ccc(NC(C)=O)cc1)CC1CCCN(CCc2cccc(OC)c2)C1 (stereo not given) 3.62%
O=C(Cn1nnc(-c2ccccc2Cl)n1)Nc1cccc(S(=O)(=O)N2CCCC2)c1 -4.6%
COC(=O)c1ccccc1NC(=O)Nc1ccc(Cl)cn1 -0.47%
CCc1nc2ccc(C(=O)NCc3ccccc3)cc2nc1CC 13.9%
O=C(NCc1ccccc1)c1ccc2nccnc2c1 -2.53%
CC(C(=O)N1CCN(c2ccc(Cl)cc2)CC1)c1ncc(C(F)(F)F)cc1Cl (stereo not given) -3.01%
Cc1ccc(S(=O)(=O)NCc2nnc(SCC(=O)Nc3cccc(C)c3C)n2C)cc1 -1.43%
NS(=O)(=O)c1ccc(NC(=O)NC2CCCCC2)cc1 1.56%
CSc1oc(-c2ccco2)nc1S(=O)(=O)c1ccc(F)cc1 9.31%
CSc1oc(-c2ccco2)nc1S(=O)(=O)c1ccc(Br)cc1 6.37%
Cc1ccc2nc3sc(C(=O)Nc4ccc(N5CCOCC5)cc4)c(N)c3cc2c1 12.2%
NC(=O)c1ccc(OCC(F)(F)F)nc1 -12.4%
O=C(NC(=S)N1CCN(c2ccc([N+](=O)[O-])cc2)CC1)c1ccccc1Cl 0.79%
C[C@@H]1CCCCO[C@H](CN(C)C(=O)Nc2cccc3ccccc23)[C@@H](C)CN([C@H](C)CO)C(=O)c2cc(N(C)C)ccc2O1 4.84%
Cc1c(/C=N/Nc2ccc(F)cc2)c(O)n(C)c(=O)c1C#N 12.3%
CC(=O)N=Cc1c(C)c(C#N)c(=O)n(C)c1O 6.56%
O=C(C1CCN(S(=O)(=O)c2ccc3c(c2)OCCO3)CC1)N1CCc2ccccc21 24.2%
Oc1ccc(Cl)cc1N=Nc1ccccc1 0.9%
CNS(=O)(=O)c1cc(O)c2c(S(=O)(=O)NC)cccc2c1 1.99%
COc1ccccc1C(=O)NCCC(=O)Nc1ccc(S(=O)(=O)N2CC(C)CC(C)C2)cc1 (stereo not given) -5.91%
CC(C)OC(=O)CSc1nnc(Cc2ccccc2)n1C 1.42%
O=C(O)c1cc(-c2ccccn2)n[nH]1 -8.59%
CN(C)C(=O)c1ccc2c(c1)C1C3CCC(C3)C1C(c1ccccc1)N2 (stereo not given) -2.04%
O=C(O)c1ccc2c(c1)C1C=CCC1C(c1cc3c(cc1Br)OCO3)N2 (stereo not given) -3.12%
CC1(C)CC(=O)C2=C(C1)Nc1cc(C(=O)c3ccccc3)ccc1NC2c1ccccn1 (stereo not given) 1.75%
COc1ccc(OC)c(C2Nc3c(Cl)ccc(C(=O)O)c3C3C=CCC32)c1 (stereo not given) -11.5%
Cc1cc([N+](=O)[O-])cc2ncccc12 22.2%
O=[N+]([O-])c1ccc(Cl)c2c1C1C=CCC1C(c1ccccn1)N2 (stereo not given) -2.51%
Cc1ccc([N+](=O)[O-])cc1S(=O)(=O)Nc1ccccn1 11.9%
